Compounds with a hit are over-represented: about 9.5% of the library has one in this group of screens.
NS1 inh = inhibitors of influenza NS1 protein function. Potency, µM (doses to about 46.1 µM), for the others: top-dose activity, positive = more growth. AID 2326. 270,000 tested, 0.4% active; also: actives are rising curves; nearly all actives have a fitted effect of over 50% in size
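Recovery from NS1-induced slow growth read by OD600 in budding yeast switched to galactose assay medium (pH 6.0, -URA) at 1:100 dilution. Compound 23 nl per well; the matching strain lacking NS1 serves as control.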
Pf growth 96h = P. falciparum growth inhibition at 96 hours; 320,000 tested, 6.9% active; P. falciparum luciferase reporter growth, 96 h; Potency, µM (titrated, usually from 28.7 µM), for inactives: top-dose activity change, negative = inhibition, most hits filed as inhibitors; active = well fitted inhibition curve with a large enough effect; inconclusive = small, poorly fitted or top-dose-only effect, or another doubt; inactive = no such curve, though single readings can be large or run the other way; also: % is scaled to controls: 0 for no effect and ±100 for the full control effect
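96 h incubation, 37 C, 5% CO2, of luciferase-reporter P. falciparum-infected RBCs (2% hematocrit, 0.05% parasitemia final) with test compounds; endpoint luminescence.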
SARS PLpro yeast = SARS-CoV PLP inhibition in yeast; S. cerevisiae expressing SARS-CoV PLpro, growth rescue; Potency, µM (highest dose often 32.9 µM), inactives show at the top dose activity, positive = growth rescue, actives largely listed as activators; 330,000 tested, 0.19% active; AID 485353; also: 0% is about no effect; nearly all actives have a fitted effect of over 55% in size
Pf growth 48h = P. falciparum growth inhibition at 48 hours (one generation). P. falciparum luciferase growth in erythrocytes, 48 h. Potency, µM (highest dose often 28.7 µM), inactives show at the highest dose activity change, negative = inhibition, hits mostly inhibitors. 310,000 tested, 5.9% active. AID 504832; active = well fitted inhibition curve with a large enough effect; inconclusive = small, poorly fitted or top-dose-only effect, or another doubt; inactive = no such curve, though single readings can be large or run the other way; also: % is scaled to controls: 0 for no effect and ±100 for the full control effect
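A one-generation exposure of luciferase-tagged malaria parasites in RPMI 1640/Albumax erythrocyte culture, 37 C and 5% CO2. Inhibition is inferred from decreased luminescence after adding detection reagent.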
RE007 growth inh = less growth of the S. pombe RE007 Vpr strain; S. pombe RE007 Vpr strain, BacTiter-Glo ATP luminescence, 24 h; Potency, µM (series often up to 92.2 µM), inactives show top-dose activity change, negative = less growth, usual class: inhibitors; 360,000 tested, 0.21% active; AID 651644; active = well fitted falling curve with a large enough effect; inconclusive = small, poorly fitted or top-dose-only effect; inactive = no such curve, though single readings can be large or run the other way; also: % is scaled to controls: 0 for no effect and ±100 for the full control effect; nearly all actives have a fitted effect of over 50% in size
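Fission yeast strain RE007, carrying one chromosomally integrated HIV-1 vpr copy, was seeded at OD 0.01 in PMG+AL medium with 23 nL pinned compound. After 24 h at 30 °C and 99% humidity, viability was read by BacTiter-Glo luminescence.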
* = called active by the depositor; u = inconclusive; x = not tested or not shown; [ ] = another dose, or the depositor's remark. Unless noted, calls follow the shape of the full dose curve. Potency is read from the fitted curve at half-maximal effect.

SMILES | NS1 inh | Pf growth 96h | SARS PLpro yeast | Pf growth 48h | RE007 growth inh
COc1cc([N+](=O)[O-])c2nccnc2c1 | 3.7% | 9.28µM* | -0.6% | 17.0% | -9.8%
CC(C)c1ccccc1NC(=S)NC1CCCCC1 | -55.8% | 4.65µM* | -1.9% | u | 25.4%
CCOc1ccc(Oc2c(/C=N/NC(=O)COc3ccccc3OC)c(C)nn2-c2ccccc2)cc1 | 21.4% | 5.22µM* | 0.5% | u | 18.6%
CCOc1ccccc1C=NNC(=O)C1CC1 | x | x | x | x | -5.0%
CC1(C(=O)Nc2ccc(Cl)c(Cl)c2)CCN1C(=O)C1CCCCC1 (configuration not stated) | x | x | x | x | 3.8%
COc1ccc(N2C(=O)/C(=C\c3ccco3)N=C2SCC(=O)NC(C)C)cc1Cl | 23.3% | u | -22.7% | -30.0% | 6.9%
COc1ccc2cc3cc(C(=O)NCCc4ccc(OC)c(OC)c4)oc3nc2c1 | -35.1% | 33.7% | -1.5% | u | 6.6%
CCOC(=O)Cn1nc(-c2ccccc2)nc1-c1ccccc1 | -8.9% | x | -3.4% | 43.3% | -29.4%
Cc1ccc(C(=O)NC(=S)Nc2cccc3nsnc23)cc1 | -3.4% | -16.6% | 5.0% | u | -11.4%
Cc1noc(C)c1S(=O)(=O)NC(=O)C1(C)CCN1C(=O)Cc1ccc(Cl)cc1Cl (configuration not stated) | x | x | x | x | -4.2%[18.4 µM]
COCCN(C(=O)CCSc1ccc(F)cc1)c1c(N)n(Cc2ccccc2)c(=O)[nH]c1=O | x | 13.1µM* | -1.9% | u | -11.2%
CCC(CC)CN1C(N(C)C)=NC[C@@H]1CC(C)C | x | 8.28µM* | -0.8% | u | -22.5%
Cc1ccc(S(=O)(=O)N(C)C)cc1NC(=O)CSc1nc2ccccc2c(=O)n1CC1CCCO1 (configuration not stated) | 5.8% | u | -9.7% | u | -8.3%
O=C(CN1CCCc2ccccc21)N/N=C/c1ccccc1 | 0.4% | -8.6% | 8.3% | -3.7% | x
CCCS(=O)(=O)NC(=O)C1(C)CCN(C(=O)Cc2cccc(OC)c2)C1 (configuration not stated) | x | x | x | x | 7.8%
COc1ccc(C(CNC(=O)c2cccc(N(C)C)c2)N2CCCC2)cc1 (configuration not stated) | 7.7% | u | 3.4% | 10.4µM* | 17.5%
Cc1cc2c(cc1C)-c1nnnn1C(C)(C)C2 | 1.1% | -9.4% | -8.6% | 48.7% | 0.4%
COC(=O)c1sccc1NC(=O)/C=C\c1ccc(Cl)cc1Cl | 13.5% | 57.2% | 18.1% | x | -3.2%
Cc1ccc2[nH]c(=O)c3cc(C(=O)N(C)c4ccc(C)c(C)c4)sc3c2c1 | -0.8% | 8.28µM* | 2.9% | u | -0.7%
CC(=O)Nc1cc2c3c(c1)CCC(=O)N3CCC2 | -12.6% | 41.9% | -1.0% | 18.0% | 11.9%
O=C1C=C(Nc2ccc(F)cc2)c2ccccc2C1=O | x | 1.04µM* | -0.6% | 1.85µM* | -10.9%
O=Cc1ccc(OCC(=O)Nc2ccccc2C(F)(F)F)cc1 | -1.2% | -0.5% | -0.2% | 17.8% | 6.1%
CC1OC(C(C)(C)C)Cc2[nH][nH]c(=O)c21 (configuration not stated) | x | x | x | x | 1.6%
CC(C)(C)N1C(=O)[C@H]2[C@@H](c3ccc(Br)cc3)N3C(=O)N(c4cccc(Cl)c4)C(=O)[C@@]3(Cc3ccccc3)[C@H]2C1=O | x | 4.65µM* | -0.9% | 3.29µM* | -20.1%
CC(C)N(C(=O)CSc1nnc(NC(=O)C2CCC2)s1)C(C)C | -8.2% | u | 2.0% | 6.57µM* | 1.5%
SMILES | NS1 inh | Pf growth 96h | SARS PLpro yeast | Pf growth 48h | RE007 growth inh
O=S(=O)(c1ccc(OC(F)(F)F)cc1)N1CCCC(N2CCOCC2)C1 (configuration not stated) | -13.8% | 224.1% | -0.1% | -0.2% | 2.0%
CC1(C)CC(NC(=O)c2cc(Cl)ccc2Cl)CC(C)(C)N1 | -5.5% | -22.1% | 2.9% | 1.5% | 5.5%
CCN(CC(=O)N1CCN(C)CC1)S(=O)(=O)c1ccc(Cl)cc1 | -3.6% | 9.28µM* | 7.8% | -13.6% | -14.2%
O=S(=O)(c1ccc(Cl)cc1)N1CCN(C(=S)Nc2ccccc2F)CC1 | x | u | 0.1% | 0.928µM* | u
O=C(N/N=C/c1cc(Cl)ccc1O)c1ccncc1 | -70.1% | u | 0.2% | 2.33µM* | -0.9%
N#CC1=C(N)C(C#N)(C#N)C(c2cccnc2)C2CCCC=C12 (configuration not stated) | 4.8% | -10.5% | -4.7% | -2.3% | x
O=C(Nc1ccccc1N1CCCCC1)c1ncoc1-c1ccc(F)cc1 | -4.6% | x | -0.6% | 3.29µM* | -3.7%
Cn1c(=O)c2ncn(CC(=O)N/N=C/C=C/c3ccccc3)c2n(C)c1=O | -5.9% | 427.8% | -3.6% | 49.2% | 0.8%
COc1cc(C(=O)NCC2(N(C)C)CCCCC2)ccc1OCc1ccccc1 | 3.9% | 9.28µM* | 29.7% | u | 34.6%
CS/C(Nc1cc(Cl)ccc1Cl)=C(/C#N)C(=O)c1ccco1 | -4.4% | 5.86µM* | -3.5% | 3.29µM* | -16.4%
CCOC(=O)c1c(Nc2ccccc2OCCOC)n[nH]c1C | -9.5% | 9.28µM* | -1.8% | u | 0.1%
O=C(CC1C(=O)NCCN1Cc1ccoc1)NCCCn1ncc2ccccc21 (configuration not stated) | -1.7% | 0.0% | -1.5% | -14.8% | 11.6%
O=Cc1c(NCCN2CCCC2)c2ccccc2[nH]c1=O | -1.0% | -7.5% | -6.6% | 127.5% | -21.5%
N=c1n(Cc2ccc(Cl)cc2)c2ccccc2n1CC(O)COc1ccccc1 (configuration not stated) | -1.8% | -10.9% | -4.5% | u | 11.1%
C=CCc1cccc(CNc2nc3ccccc3n2CCN2CCOCC2)c1O | -20.7% | x | -0.8% | 3.7µM* | -3.8%
COC(=O)C1=C(NC(=O)c2ccccc2C)CCS1 | x | 5.7% | -3.5% | 8.3% | u
CCN1CCN(CC(=O)Nc2cc(S(=O)(=O)N3CCCCC3)ccc2Cl)CC1 | x | x | -18.2% | x | -11.8%
COc1ccc(S(=O)(=O)NNC(=O)Nc2ccc(F)cc2)cc1 | x | x | x | x | 8.3%
COCCNC(=O)CC(=O)N/N=C/c1ccc(C(=O)OC)cc1 | 2.1% | u | -0.2% | 26.9% | 3.2%
O=S(=O)(c1ccc2ccccc2c1)N1CCN(C(=S)Nc2ccc(F)c(Cl)c2)CC1 | -6.4% | 0.329µM* | 7.2% | 1.04µM* | 5.9%
CCCCNc1nnc(SCC(=O)c2c[nH]c3ccccc23)s1 | 24.4% | 8.28µM* | -15.3% | 10.4µM* | 0.5%
CC1CCCN(CCCNC(=O)C2CC(=O)N(c3ccc(F)c(Cl)c3)C2)C1 (configuration not stated) | -2.9% | 7.8% | -1.3% | 14.7µM* | -14.8%
CCOC(=O)CC1=CCc2c1ccc(OC)c2OC | x | x | x | x | -7.6%
CN1C(=S)SC(C)(C)C1N(O)C(=O)Nc1ccc(Cl)cc1 (configuration not stated) | -5.4% | 3.7% | -1.5% | u | 12.4%
CCN1CCN(C(=O)NC(C(=O)NC2C(=O)N3C(C(=O)O)=C(CSc4nnnn4C)CSC23)c2ccc(O)cc2)C(=O)C1=O (configuration not stated) | x | -11.1% | x | 5.6% | x
Cc1cc(S(=O)(=O)N2CCCC2)ccc1OCC(=O)N1CCC(C(N)=O)CC1 | 5.5% | -7.4% | 1.9% | -5.5% | 3.7%

Screening data deposited in PubChem BioAssay by National Center for Advancing Translational Sciences (NCATS).
